About 550 (24%) of roughly 2,300 compounds were called active. How the calls were made is not given here. A selection follows. Measured potencies and affinities stand elsewhere.
Test: Vero E6 cell cytotoxicity, dose response, cytotoxicity control for non-replicating M. tuberculosis project, secondary assay (AID 492998)
Conditions: series mostly up to 20 µM
With `O=C(OCc1nnc(-c2ccccc2)o1)c1ccc(Br)o1` the outcome was “inactive”. With `Nn1c(SCCOc2ccc(Cl)cc2)nnc1-c1cccnc1` the outcome was “inactive”. For `COc1ccc(C(=O)COC(=O)c2ccc([N+](=O)[O-])s2)cc1OC`, the outcome was “inactive”. For `COc1cc(C=O)ccc1OCCOCCOc1ccc(Cl)cc1`, the outcome was “inactive”. With `COC(=O)CCc1nc2c(C#N)c(-c3ccc(Cl)cc3)ccn2n1` the outcome was “inactive”. For `O=C(Nc1ccc(Br)cc1)c1cc([N+](=O)[O-])cc([N+](=O)[O-])c1`, the outcome was “inactive”. With `O=C(NCC1CCCCC1)c1ccco1` the outcome was “inactive”. With `Oc1ccccc1-c1nnc(COc2ccccc2)o1` the outcome was “inactive”. For `Cc1ccc(CCC(=O)Nc2ccc(C)c(C)c2)o1`, the outcome was “inactive”. For `Cc1cccc(NC(=O)c2n[nH]c([N+](=O)[O-])c2Br)c1C`, the outcome was “inactive”. With `Cc1cccc(NCCC(=O)c2ccc([N+](=O)[O-])cc2)c1C` the outcome was “inactive”. With `CC12CN3CC(C)(CN(C1)C3c1ccc([N+](=O)[O-])o1)C2` (centres undefined) the outcome was “inactive”. For `COc1ccc(NC(=O)c2ccc(-c3ccc([N+](=O)[O-])cc3)o2)cc1OC`, the outcome was “inactive”. With `CC1CC(C)CN(C(=O)COC(=O)c2ccc([N+](=O)[O-])o2)C1` (centres undefined) the outcome was “inactive”. For `O=[N+]([O-])c1ccc(CN2CCN(c3ccc(Cl)cc3)CC2)o1`, the outcome was “inactive”. In the case of `Cc1cccc(CSc2nnc(-c3ccco3)o2)c1`, the outcome is reported as “inactive”. For `CC(C)(C)c1ccc(OCCCC(=O)NC2=NCCS2)cc1`, the outcome was “inactive”. With `Cc1ccc(NC(=O)COc2ccccc2)cc1Cl` the outcome was “inactive”. With `O=C(NCCC1=CCCCC1)c1coc(=O)c(Br)c1` the outcome was “inactive”. With `O=C(COC(=O)c1ccc(Br)o1)Nc1ncc([N+](=O)[O-])s1` the outcome was “inactive”. For `COC(=O)c1ccc(COC(=O)CCS(=O)(=O)c2ccc(C)cc2)cc1`, the outcome was “inactive”. In the case of `CCOC(=O)CC(=O)Nc1ccc(C(=O)OCC)cc1`, the outcome is reported as “inactive”. For `C=CCc1ccc2oc(C(=O)OCC)cc(=O)c2c1O`, the outcome was “inactive”. For `CCNC(=O)NC(=O)C(C)OC(=O)CCCSc1nc2ccccc2s1` (centres undefined), the outcome was “inactive”. With `Cc1cccc(C)c1NC(=O)COC(=O)CCc1c[nH]c2ccccc12` the outcome was “inactive”. With `O=S1(=O)N=C(N/N=C/C=C/c2ccccc2)c2ccccc21` the outcome was “inactive”. For `COCCn1c(C)cc(C(=O)COC(=O)c2ccc([N+](=O)[O-])o2)c1C`, the outcome was “inactive”. In the case of `O=C(Nc1ccc([N+](=O)[O-])cc1)c1ccc(Cn2cc([N+](=O)[O-])cn2)cc1`, the outcome is reported as “inactive”. In the case of `Cc1ccc(NC(=O)c2noc(C(C)C)c2[N+](=O)[O-])cc1`, the outcome is reported as “inactive”. For `Cc1[nH]c2ccccc2c1C(=O)C(C)OC(=O)c1ccc([N+](=O)[O-])o1` (centres undefined), the outcome was “inactive”. For `Cc1cc(C)c(C(=O)COC(=O)c2ccc([N+](=O)[O-])o2)cc1C`, the outcome was “inactive”. With `O=C(Nc1ccccc1F)c1ccc(CSc2ccccc2)o1` the outcome was “inactive”. For `Cc1cc(C(=O)N/N=C/c2ccc([N+](=O)[O-])o2)c(C)o1`, the outcome was “inactive”. For `CCCCC1CCC(C(=O)Nc2ccc(S(=O)(=O)Nc3nccs3)cc2)CC1` (centres undefined), the outcome was “inactive”. With `CCCOC(=O)c1ccc(NC(=O)c2ccccc2OC)cc1` the outcome was “inactive”. For `CCOC(=O)C1CCN(Cc2ccc(-c3ccccc3)cc2)CC1`, the outcome was “inactive”. In the case of `OC(C#CCN1CCOCC1)c1cccs1` (centres undefined), the outcome is reported as “inactive”. For `C=CCNc1nnc(Sc2ncccc2[N+](=O)[O-])s1`, the outcome was “inactive”. In the case of `S=C1CN=C(c2ccccc2)c2cc(Cl)ccc2N1`, the outcome is reported as “inactive”. For `CC(C)Oc1ccc(C(=O)CCN2CCCCC2)cc1`, the outcome was “inactive”. With `Cc1ccc(CCC(=O)Nc2cc(Cl)ccc2Cl)o1` the outcome was “inactive”. For `CCOc1ccc(CC(=O)N2N=C(C)CC2(O)C(F)(F)F)cc1` (centres undefined), the outcome was “inactive”. For `O=C(NCc1ccc(F)cc1)c1ccc(Br)o1`, the outcome was “inactive”. In the case of `CCn1nnc(NC(=O)c2ccc(-c3ccc(Cl)cc3)o2)n1`, the outcome is reported as “inactive”. In the case of `CCn1nnc(NC(=O)COc2ccc(C3CCCCC3)cc2)n1`, the outcome is reported as “inactive”. In the case of `O=C(c1ccc([N+](=O)[O-])o1)N1CCN(Cc2ccccc2)CC1`, the outcome is reported as “inactive”. In the case of `Cc1ccc(OCC(=O)N/N=C/c2ccc([N+](=O)[O-])o2)cc1`, the outcome is reported as “inactive”. In the case of `O=C(NCCC1=CCCCC1)c1ccc(F)cc1`, the outcome is reported as “inactive”. In the case of `O=C(CCC1CCCC1)Nc1ccc(Br)cn1`, the outcome is reported as “inactive”. In the case of `O=C(c1cc(F)ccc1F)C1CCCN(Cc2ccc3nonc3c2)C1` (centres undefined), the outcome is reported as “inactive”. For `CC(C)Cn1c(N)c(C(=O)COC(=O)c2cnc(Cl)c(Cl)c2)c(=O)n(C)c1=O`, the outcome was “inactive”. With `COc1cc(N=c2ssnc2Cl)cc(OC)c1` the outcome was “inactive”. In the case of `CCOC(=O)COc1ccc2c(=O)cc(-c3ccccc3)oc2c1`, the outcome is reported as “inactive”. With `COC(=O)C(C)Oc1ccc2cc(-c3ccccc3)c(=O)oc2c1` (centres undefined) the outcome was “inactive”. In the case of `Cc1ccccc1OCC(=O)OCC(=O)c1ccc[nH]1`, the outcome is reported as “inactive”. With `Cc1ccc(-c2nnc(-c3cccs3)o2)cc1` the outcome was “inactive”. With `Fc1ccc(-c2nnc(-c3ccc(F)cc3)o2)cc1` the outcome was “inactive”. For `Fc1ccc(-c2nnc(CSc3nnc(-c4cccs4)o3)o2)cc1`, the outcome was “inactive”. In the case of `COc1cccc(OCc2nnc(-c3cccs3)o2)c1`, the outcome is reported as “inactive”. In the case of `Cc1cc(C(=O)N/N=C/c2ccc(OC(=O)c3ccccc3Br)cc2)n[nH]1`, the outcome is reported as “inactive”. In the case of `Oc1oc(-c2ccco2)nc1C=Nc1cccc(Cl)c1`, the outcome is reported as “inactive”. For `CCc1cc(C(c2ccncc2)N2CCN(C)CC2)c(NC(=O)c2ccccc2)s1` (centres undefined), the outcome was “inactive”. For `CCOC(=O)C1(CC2CCCCO2)CCN(Cc2nccn2-c2ccc(OC)cc2)CC1` (centres undefined), the outcome was “inactive”. In the case of `COC12C(COC(N)=O)C3=C(C(=O)C(C)=C(N)C3=O)N1CC1C2N1C` (centres undefined), the outcome is reported as “inactive”. With `c1ccc(C2=Nc3ccccc3OC2)cc1` the outcome was “inactive”. With `Cc1cc2nc(/N=C(\N)NC(=O)C(C)C)nc(C)c2cc1C` the outcome was “inactive”. With `Cc1ccc2nc(CCc3nc4ccc(C)cc4[nH]3)[nH]c2c1` the outcome was “inactive”. In the case of `CC(C)OC(=O)CCCCCN1C(=O)CSC1=S`, the outcome is reported as “inactive”. In the case of `O=C(Nc1ccccn1)c1ccc(C(=O)c2ccccc2)cc1`, the outcome is reported as “inactive”. In the case of `CCCCNC(=O)COC(=O)c1cc(Br)ccc1Cl`, the outcome is reported as “inactive”. With `Cc1[nH]n2c(=O)c3c(nc2c1-c1ccccc1)CCCC3` the outcome was “inactive”. For `CCOC(=O)COc1ccc2c(c1)C(=O)CC1(CCCCC1)O2`, the outcome was “inactive”. For `O=C(COc1ccc(Cl)cc1)Nc1ccccc1Cl`, the outcome was “inactive”. With `CC1=NN(C(=O)COc2ccccc2C)C(O)(c2ccc(Cl)cc2)C1` (centres undefined) the outcome was “inactive”. For `Cc1cc(Cl)ccc1NNC(=O)c1c(C)noc1C`, the outcome was “inactive”. In the case of `O=C(N/N=C/c1ccccn1)c1cccc([N+](=O)[O-])c1`, the outcome is reported as “inactive”. With `Cc1ccc(CSCCNC(=O)c2cccc([N+](=O)[O-])c2)cc1` the outcome was “inactive”. For `O=C(Oc1cccc2cccnc12)c1cccc([N+](=O)[O-])c1`, the outcome was “inactive”. With `COc1cccc(OCCNC(=O)c2cc([N+](=O)[O-])cc([N+](=O)[O-])c2)c1` the outcome was “inactive”. For `O=C(N/N=C/C=C/c1cccc([N+](=O)[O-])c1)c1ccncc1`, the outcome was “inactive”. In the case of `COc1ccc(C(=O)NN/C(C)=C/C(=O)c2ccccc2)cc1`, the outcome is reported as “inactive”. For `O=C(c1ccco1)N1CCN(c2ccc(F)cc2)CC1`, the outcome was “inactive”. In the case of `CCOC(=O)C(=O)Cc1nc2ccccc2s1`, the outcome is reported as “inactive”. With `C=C1CCC[C@]2(C)C[C@H]3OC(=O)C(CNC(C)CCCC(C)C)[C@H]3CC12` (some centres undefined) the outcome was “inactive”. In the case of `COc1ccc([C@@]2(O)c3c(ccc(CC=C(C)C)c3O)NC(=O)[C@@H]2OC)cc1`, the outcome is reported as “inactive”. With `COc1ccccc1C(c1nnnn1Cc1ccccc1)N1CCC(C(N)=O)CC1` (centres undefined) the outcome was “inactive”. For `Cc1ccc(-c2nnc(SCC#CCOC(=O)c3ccco3)o2)cc1`, the outcome was “inactive”. With `O=C(Cc1ccc(F)cc1)Nc1ccc(Cl)cn1` the outcome was “inactive”. With `O=C1N(c2ccc3c(c2)OCCO3)C(c2ccccc2)C1(F)F` (centres undefined) the outcome was “inactive”. For `CCCCNC(=O)Cc1ccc(C)cc1`, the outcome was “inactive”. In the case of `CC(C)NC(=O)C1COc2ccccc2O1` (centres undefined), the outcome is reported as “inactive”. With `O=C(N/N=C\c1ccc([N+](=O)[O-])o1)C1COc2ccccc2O1` (centres undefined) the outcome was “inactive”. For `CC(C)(C)c1ccc2c(c1)OC(C(=O)N/N=C\c1ccccn1)CO2` (centres undefined), the outcome was “inactive”. For `Cn1cccc1/C=N\NC(=O)C1COc2ccccc2O1` (centres undefined), the outcome was “inactive”. With `O=C(Nc1cccc(Cl)c1)C1COc2ccccc2O1` (centres undefined) the outcome was “inactive”. For `O=C(Nc1ccc([N+](=O)[O-])cc1)C1COc2ccccc2O1` (centres undefined), the outcome was “inactive”. For `Clc1ccc(CN2C3=NCCCN3c3ccccc32)cc1`, the outcome was “inactive”. In the case of `C#CCOc1coc(COC(=O)c2ccccc2)cc1=O`, the outcome is reported as “inactive”. For `Cc1ccc(C(C)NC(=O)c2cc3ccccc3oc2=O)cc1C` (centres undefined), the outcome was “inactive”. In the case of `COC(=O)C1=C(C)N(Cc2ccccc2)C(=NCc2ccccc2)N[C@H]1c1cccc(F)c1`, the outcome is reported as “inactive”. In the case of `CC(OC(=O)c1ccc2c(=O)n3c(nc2c1)CCCCC3)C(=O)Nc1ccc(Cl)cn1` (centres undefined), the outcome is reported as “inactive”. In the case of `CCOC(=O)Cn1cc(C#N)c2ccccc21`, the outcome is reported as “inactive”. For `O=C(NCc1nnc(SC/C=C/c2ccccc2)o1)c1ccco1`, the outcome was “inactive”. For `CCCC(C)C(=O)Nc1ccc(Cl)cn1` (centres undefined), the outcome was “inactive”. With `CC(C)(C)OC(=O)NCCc1nnc(S(=O)(=O)Cc2ccc(Cl)cc2Cl)o1` the outcome was “inactive”. For `O=C(Nc1nc2ccccc2n1CCN1CCCC1)C1CCCCC1`, the outcome was “inactive”. With `Cn1c(CNc2ccccc2O)nc2ccccc21` the outcome was “inactive”. In the case of `Nc1nc2ccccc2n1CCOc1ccc(Br)cc1`, the outcome is reported as “inactive”. With `CCOC(=O)c1csc(COc2ccccc2Cl)n1` the outcome was “inactive”. In the case of `O=C(Nc1ccc(-c2nc3ccccc3c(=O)o2)cc1)c1ccco1`, the outcome is reported as “inactive”. With `Nc1nc2ccccc2n1CCOc1ccccc1Cl` the outcome was “inactive”. For `O=C(COC(=O)c1cccs1)NCCC1=CCCCC1`, the outcome was “inactive”. In the case of `O=C(OCC(=O)N1CCc2ccccc21)c1ccc([N+](=O)[O-])cc1`, the outcome is reported as “inactive”. In the case of `CN(C)CCN1C(=O)c2oc3ccccc3c(=O)c2C1c1cccc(Br)c1` (centres undefined), the outcome is reported as “inactive”. In the case of `COC(=O)COc1cccc(NC(=O)COc2ccccc2)c1`, the outcome is reported as “inactive”. With `COc1ccc(OC(=O)c2cc3ccccc3o2)cc1` the outcome was “inactive”. In the case of `CC(=O)c1ccc(OCC(=O)Nc2ccc3c(c2)CCC3)cc1`, the outcome is reported as “inactive”. For `CC(=O)c1ccc(NC(=O)CCc2ccc(C)o2)cc1`, the outcome was “inactive”. In the case of `CC1=NN(C(=O)c2ccccc2F)C(O)(c2ccc(Cl)cc2)C1` (centres undefined), the outcome is reported as “inactive”.

Source: PubChem BioAssay AID492998 (Southern Research Specialized Biocontainment Screening …, 2010)
